Measurements from the supplement of paper PMC10042075.
“And” between values parts separate entries of the source, which are not always exact repeats. Equal values may be shown once. Where a name gives a salt, the structure may show the parent alone.

The compounds below were run on LASCPC-01 (assay: cell viability relative to DMSO control (fraction); higher = less growth inhibition (more viable cells)). Details: 2 µM; 72 h.
Protocol: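 High-throughput single-dose screen in the LASCPC-01 NEPC cell line in 384-well plates. Cells were treated with each compound at 2 µM for 72 h, and viability was read by CellTiter-Glo luminescence. Values are normalised to the DMSO control (compound/DMSO) from three replicates; only the 5-HT-related subset of the 7315-compound library is given.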

Row | SMILES | cell viability
1 | CN1CCC(c2c[nH]c3ccc(O)cc23)CC1 | 0.966 and 0.511
2 | NCCc1c[nH]c2ccccc12 [Tryptamine] | 1.08
3 | COc1ccc2[nH]cc(C3=CCNCC3)c2c1 | 0.776
4 | N#Cc1ccc(N2CCN(C(=O)COc3ccc4[nH]cc(CCN)c4c3)CC2)cc1 [Donitriptan monohydrochloride] | 1.08
5 | CC(N)Cc1c[nH]c2ccc(O)cc12 (stereo not drawn) [alpha-Methyl-5-hydroxytryptamine maleate] | 1.03
6 | CC[C@@H](CO)NC(=O)[C@@H]1C=C2c3cccc4c3c(cn4C)C[C@H]2N(C)C1 [Methysergide maleate] | 1.1
7 | NCCc1c[nH]c2ccc(O)cc12 [Serotonin HCl] | 0.977
8 | COc1ccc(C(CN(C)C)C2(O)CCCCC2)cc1 (stereo not given) [Venlafaxine hydrochloride] | 1.06
9 | COc1ccccc1N1CCNCC1 [1-(2-Methoxyphenyl)piperazine hydrochloride] | 0.869
10 | c1ccc2c(N3CCNCC3)cccc2c1 [1-(1-Naphthyl)piperazine hydrochloride] | 1.08
11 | CN1c2ccccc2C(NCCCCCCC(=O)O)c2ccc(Cl)cc2S1(=O)=O (stereo not given) [Tianeptine sodium] | 0.963
12 | CC(N)Cc1cccc(C(F)(F)F)c1 (single isomer, unassigned; (+)) [(+)-Norfenfluramine hydrochloride] | 1.09
13 | Clc1ccc(C(OCCN2CCCCC2)c2ccccc2)cc1 (stereo not given) [Cloperastine hydrochloride] | 0.924
14 | CCCN(CCC)[C@@H]1CCc2cccc(O)c2C1 [R-(+)-8-Hydroxy-DPAT hydrobromide] | 1.03
15 | C[C@H]1CNCCc2ccc(Cl)cc21 [Lorcaserin HCl] | 1.18
16 | CCCN(CCC)C1CCc2cccc(O)c2C1 (stereo not given) | 0.92
17 | O=S1(=O)N(CCN2CC=C(c3c[nH]c4cc(F)ccc34)CC2)c2cccc3c2N1CCC3 | 0.982
18 | CNCCc1c[nH]c2ccc(O)cc12 [N-omega-Methyl-5-hydroxytryptamine oxalate salt] | 1.11
19 | NCCc1c[nH]c2ccccc12 [Tryptamine hydrochloride] | 0.96
20 | CN1C[C@H](CNC(=O)OCc2ccccc2)C[C@@H]2c3cccc4c3c(cn4C)C[C@H]21 [Metergoline] | 0.997

Row | SMILES | cell viability
21 | COc1ccc2c(c1OC)CN1CCc3cc4c(cc3C1C2)OCO4 (stereo not given) [Tetrahydroberberine THB] | 0.961
22 | COc1ccc2[nH]cc(CCN)c2c1 [O-Methylserotonin hydrochloride] | 0.981
23 | CCCN(CCC)C1CCc2cccc(O)c2C1 (stereo not given) [(?-8-Hydroxy-DPAT hydrobromide] | 1.16
24 | CN1CCN(c2nc3ccccc3nc2Cl)CC1 | 0.966
25 | CN1CCC[C@@H]1Cc1c[nH]c2ccc(Nc3ncccc3[N+](=O)[O-])cc12 | 0.897
26 | O=c1ccc2cc3ccoc3c(O)c2o1 [Xanthotoxol] | 1.15
27 | COc1cc2c3c(c1OC)-c1ccccc1C[C@H]3N(C)CC2 [Nuciferine] | 0.818
28 | C[C@H](N)CN1CCc2ccc(Br)cc21 [VER-3323 hemifumarate salt] | 1.16
29 | C=C[C@H]1CN2CC[C@@]3(C(=O)Nc4ccccc43)[C@@H]2C[C@@H]1/C(=C\OC)C(=O)OC [Isocorynoxeine] | 0.677
30 | C[N+]1(C)C2CCC1CC(OC(=O)c1c[nH]c3ccccc13)C2 (stereo not given) [3-Tropanylindole-3-carboxylate methiodide] | 0.906
31 | NCCc1c[nH]c2ccc(O)cc12 [Serotonin hydrochloride] | 0.606
32 | CN1C[C@H](C(=O)N[C@]2(C)O[C@@]3(O)[C@@H]4CCCN4C(=O)[C@H](Cc4ccccc4)N3C2=O)C[C@@H]2c3cccc4[nH]cc(c34)C[C@H]21 [Dihydroergotamine methanesulfonate] | 1.18
33 | O=[N+]([O-])c1ccc2nc(N3CCNCC3)ccc2c1 [Quipazine,6-nitro-,maleate] | 1.04
34 | CC(N)Cc1c[nH]c2ccc(OCc3cccs3)cc12 (stereo not given) | 1.18
35 | Clc1ccc([C@]23CNC[C@H]2C3)cc1Cl [Amitifadine hydrochloride] | 0.896
36 | CN1C(=O)COc2c(C(=O)NC3CN4CCC3CC4)cc(Cl)cc21 (stereo not given) [Azasetron hydrochloride] | 1.44
37 | COc1cc(N)c(Cl)cc1C(=O)NC1CN2CCC1CC2 (stereo not given) [Zacopride hydrochloride] | 0.366
38 | CN1CCN(c2cccc3[nH]c(=O)oc23)CC1 [Pardoprunox hydrochloride] | 1.03
39 | COc1ccc(C(CN(C)C)C2(O)CCCCC2)cc1 (stereo not given) [Venlafaxine] | 1.04
40 | Cc1[nH]c2ccc(O)cc2c1CCN [2-Methyl-5-hydroxytryptamine maleate] | 0.982
